Assay [1] in a line: compounds binding Alexa647 anti-His antibody – biochemical, small-molecule microarray, 635 nm fluorescence, artefact control for SMM control protein annotation, primary screen (AID 1128).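 Note: score merges feature fluorescence with signal-to-noise for each printed compound spot.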 As to conditions: higher = more signal.
Assay [2] concerns Human papillomavirus type 1a E7 protein (residues 1-88). The assay is described as follows: HPV1a E7 small-molecule binders, primary screen, biochemical, small-molecule microarray, residues 1-88, 635 nm (AID 1129). As to conditions: small-molecule microarray binding, fluorescence 635 nm; higher = more signal.
In assay [3] the target is Focal adhesion kinase 1 (Homo sapiens) (UniProt Q05397). Put plainly: PTK2 protein binding on printed compound slides – biochemical, small-molecule microarray, 635/667 nm fluorescence, BSA, DTT, primary screen (AID 1130).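 Note: composite of spot emission at 667 nm and signal to noise over triplicate slides.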 Conditions: 635 nm fluorescence, higher = more signal.
Focal adhesion kinase 1 (Homo sapiens), sequence (Q05397 whole entry, looked up): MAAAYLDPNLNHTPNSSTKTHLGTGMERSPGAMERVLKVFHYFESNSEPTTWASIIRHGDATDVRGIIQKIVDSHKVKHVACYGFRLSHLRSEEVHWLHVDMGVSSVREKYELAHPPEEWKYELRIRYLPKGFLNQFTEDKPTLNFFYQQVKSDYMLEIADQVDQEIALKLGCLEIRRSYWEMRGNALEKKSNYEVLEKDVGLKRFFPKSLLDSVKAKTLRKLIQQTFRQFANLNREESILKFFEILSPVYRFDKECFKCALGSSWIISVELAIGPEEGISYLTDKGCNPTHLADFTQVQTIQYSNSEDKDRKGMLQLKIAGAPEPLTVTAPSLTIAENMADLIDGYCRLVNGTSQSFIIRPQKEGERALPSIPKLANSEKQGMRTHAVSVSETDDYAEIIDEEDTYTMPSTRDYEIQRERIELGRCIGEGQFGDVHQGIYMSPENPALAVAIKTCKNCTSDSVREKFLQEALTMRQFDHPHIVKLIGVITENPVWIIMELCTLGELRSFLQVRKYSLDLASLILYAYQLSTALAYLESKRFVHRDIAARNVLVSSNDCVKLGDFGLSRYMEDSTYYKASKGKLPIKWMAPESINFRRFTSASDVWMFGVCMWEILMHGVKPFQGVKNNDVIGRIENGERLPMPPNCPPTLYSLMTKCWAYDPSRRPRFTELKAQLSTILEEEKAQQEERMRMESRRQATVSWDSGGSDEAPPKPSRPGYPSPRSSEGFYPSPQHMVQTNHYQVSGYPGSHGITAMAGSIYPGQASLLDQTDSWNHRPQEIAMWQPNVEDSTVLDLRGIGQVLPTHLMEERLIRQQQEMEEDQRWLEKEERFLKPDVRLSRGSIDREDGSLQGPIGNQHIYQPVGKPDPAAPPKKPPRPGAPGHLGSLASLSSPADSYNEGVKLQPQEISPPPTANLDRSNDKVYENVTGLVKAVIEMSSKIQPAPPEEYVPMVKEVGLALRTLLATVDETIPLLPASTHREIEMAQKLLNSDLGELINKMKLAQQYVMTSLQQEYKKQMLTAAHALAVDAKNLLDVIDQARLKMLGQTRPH
For assay [4], the system named is Fibrinogen (Alexa647-labelled). Put plainly: Alexa647-fibrinogen binding to printed small molecules – biochemical, small-molecule microarray, 635/667 nm fluorescence, artefact control for SMM control-protein annotation, profiling panel (AID 1131).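 Note: z-score merges 667 nm fluorescence with per-spot signal-to-noise over triplicate slides.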 As to conditions: fibrinogen-A647 binding fluorescence, higher = more signal.
Assay [5] addresses Follistatin (Homo sapiens) (UniProt P19883). The assay is described as follows: FST protein binding to printed compounds – biochemical, small-molecule microarray, 635/667 nm fluorescence, primary screen (AID 1132). As to conditions: 635 nm fluorescence, higher = more signal.
Assay [6] has as its target Fibroblast growth factor 2 (Homo sapiens) (UniProt P09038). The assay is described as follows: basic fibroblast growth factor binding to printed compounds – biochemical, small-molecule microarray, 635/667 nm fluorescence, primary screen (AID 1133). As to conditions: FGF2, fluorescence 635/667, higher = more signal.
Assay [7] in a line: JC-1 mitochondrial potential readout, lung cancer cells – cell-based, A549, JC-1 fluorescence, basal, 24 h, 100 nL, profiling panel (AID 1138).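 Note: A549 lung adenocarcinoma cells under basal conditions with no added stimulus; test concentration not given here.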 As to conditions: higher = more signal.
The test system of assay [8] is Lefty1. Put plainly: Lefty1 protein binding to printed compounds – biochemical, small-molecule microarray, 635/667 nm fluorescence, primary screen (AID 1139). As to conditions: fluorescence 635/667, higher = more signal.
For assay [9], the system named is wheat germ agglutinin (Triticum aestivum), Alexa647-labelled. Put plainly: Alexa647-WGA lectin binding to printed small molecules – biochemical, small-molecule microarray, 635/667 nm fluorescence, artefact control for SMM control-protein annotation, profiling panel (AID 1140).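 Note: score merges 667 nm feature emission with signal to noise over triplicate slides.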 As to conditions: WGA-A647 binding, 635 nm fluorescence, higher = more signal.
For assay [10], the target named is Luciferin 4-monooxygenase (Photinus pyralis) (UniProt P08659). The assay is described as follows: inhibition of purified Photinus pyralis luciferase – biochemical, luminescence, purified enzyme, 2006 set, primary screen (AID 1141).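 Note: cell-free assay with purified firefly luciferase at 100 ng per well in PBS; test concentration not given here.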 As to conditions: purified firefly luciferase, SteadyGlo luminescence, 30 min; higher = more signal, called active from +8 up or from −8 down.
Luciferin 4-monooxygenase (Photinus pyralis), sequence (P08659 whole entry, looked up): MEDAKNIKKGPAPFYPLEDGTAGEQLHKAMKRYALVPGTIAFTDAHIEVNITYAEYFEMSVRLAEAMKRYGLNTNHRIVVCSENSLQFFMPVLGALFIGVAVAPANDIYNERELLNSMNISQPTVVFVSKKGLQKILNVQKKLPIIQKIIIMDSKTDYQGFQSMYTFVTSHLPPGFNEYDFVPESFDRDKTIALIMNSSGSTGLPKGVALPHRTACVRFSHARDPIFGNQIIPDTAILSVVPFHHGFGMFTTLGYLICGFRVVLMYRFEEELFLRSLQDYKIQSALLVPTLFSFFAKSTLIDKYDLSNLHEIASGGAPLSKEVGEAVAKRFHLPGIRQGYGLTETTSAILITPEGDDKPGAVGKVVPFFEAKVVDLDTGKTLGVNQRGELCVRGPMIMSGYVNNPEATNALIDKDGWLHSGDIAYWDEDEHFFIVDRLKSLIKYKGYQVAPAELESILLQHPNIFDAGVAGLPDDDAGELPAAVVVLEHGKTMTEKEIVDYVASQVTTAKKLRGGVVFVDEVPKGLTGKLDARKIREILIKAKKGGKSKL

For assay [11], the system named is Wnt5a (protein binding on small-molecule microarray). The assay is described as follows: small molecules binding Wnt5a protein – biophysical, small-molecule microarray, 635/667 nm fluorescence, primary screen (AID 1142).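 Note: fluorescence read at 667 nm with signal to noise per printed feature.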 Conditions: 635 nm fluorescence, higher = more signal.
Assay [12] can be described thus: ATP-based viability of Huh7 replicon cells – cell-based, CellTiter-Glo luminescence, basal, 48 h, cytotoxicity control for HCV replication inhibitor project, primary screen (AID 1143).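 Note: Huh7 hepatoma cells carrying a hepatitis C replication reporter with no stimulus; test concentration not given here.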 Conditions: higher = more signal, called active from +8 up or from −8 down.
Assay [13] is described as follows: Pseudomonas biofilm growth suppression – PAO1 strain, BacTiter-Glo luminescence, LB-PBS, primary screen (AID 1144). As to conditions: P. aeruginosa PAO1 biofilm, 12 h, higher = more signal.
A short description of assay [14]: basal CRE-LacZ reporter activity in PC12 – cell-based, unstimulated, primary screen (AID 1145). Conditions: no forskolin, luminescence, 4.5 h, higher = more signal, called active from +8 up or from −8 down.
A short description of assay [15]: forskolin-driven CRE-LacZ activity in PC12 – cell-based, CRE-LacZ reporter, forskolin-stimulated, primary screen (AID 1146).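 Note: PC12 cells with 6xCRE LacZ reporter stimulated by forskolin 10 µM; beta-galactosidase reporter signal reflecting CREB driven transcription.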 As to conditions: luminescence, 4.5 h, higher = more signal, called active from +8 up or from −8 down.
In assay [16] the target is Streptavidin (Streptomyces avidinii) (UniProt P22629). The assay is described as follows: compounds binding control protein streptavidin – biophysical, small-molecule microarray, 635/667 nm fluorescence, artefact control for SMM compound annotation, primary screen (AID 1147).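 Note: signal reflects streptavidin binding to arrayed compounds as a control protein.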 As to conditions: higher = more signal.
Streptavidin (Streptomyces avidinii), sequence (P22629 whole entry, looked up): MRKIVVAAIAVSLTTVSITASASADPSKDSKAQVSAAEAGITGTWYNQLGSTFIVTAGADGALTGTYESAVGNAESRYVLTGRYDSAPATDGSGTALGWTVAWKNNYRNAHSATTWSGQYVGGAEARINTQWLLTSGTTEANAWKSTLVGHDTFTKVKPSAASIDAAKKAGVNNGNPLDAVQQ
A short description of assay [17]: probe aInhba binding on compound microarray – biochemical, small-molecule microarray, 635/667 nm fluorescence, primary screen (AID 1148).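 Note: score merges 667nm spot fluorescence with signal-to-noise for antibody binding to printed compounds.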 Conditions: higher = more signal.
For assay [18], the target named is Torsin-1A (Homo sapiens) (UniProt O14656). The assay is described as follows: TOR1A wild-type binding on microarray – cell lysate, small-molecule microarray, lysate, 635/667 nm, primary screen (AID 1149). Conditions: COS7 hTOR1A-WT lysate, 635 nm fluorescence, higher = more signal.
Torsin-1A (Homo sapiens), sequence (O14656 whole entry, looked up): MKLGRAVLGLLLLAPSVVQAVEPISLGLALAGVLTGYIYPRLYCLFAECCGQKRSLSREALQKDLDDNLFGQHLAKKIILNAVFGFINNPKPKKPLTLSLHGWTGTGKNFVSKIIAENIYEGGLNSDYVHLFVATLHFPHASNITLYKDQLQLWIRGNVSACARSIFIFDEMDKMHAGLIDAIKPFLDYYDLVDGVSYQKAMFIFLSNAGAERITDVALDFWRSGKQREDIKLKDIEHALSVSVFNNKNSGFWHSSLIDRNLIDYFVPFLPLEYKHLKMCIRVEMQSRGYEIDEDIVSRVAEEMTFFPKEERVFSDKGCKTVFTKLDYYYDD
Assay [19] shares this target. Put plainly: torsin A mutant lysate binding on microarrays – cell lysate, small-molecule microarray, COS7 lysate, 635/667 nm fluorescence, primary screen (AID 1150).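 Note: score pools 667 nm emission and signal to noise measuring lysate protein binding.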 Conditions: COS7 hTOR1A mutant lysate, 635 nm fluorescence, higher = more signal.
Assay [20] deals with Sonic hedgehog protein (Shh). The assay is described as follows: Sonic hedgehog microarray binding compounds – biochemical, small-molecule microarray, 635/667 nm fluorescence, primary screen (AID 1151).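 Note: Shh protein binding to compounds spotted on small-molecule microarray slides; score combines spot fluorescence intensity with signal-to-noise across triplicate slides.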 Conditions: 635 nm fluorescence, higher = more signal.

SMILES strings stand for the structures. Activity calls are given as the source filed them. Unless noted, the rule behind the calls is not given here.

Fibroblast growth factor 2 (Homo sapiens), sequence (P09038 whole entry, looked up): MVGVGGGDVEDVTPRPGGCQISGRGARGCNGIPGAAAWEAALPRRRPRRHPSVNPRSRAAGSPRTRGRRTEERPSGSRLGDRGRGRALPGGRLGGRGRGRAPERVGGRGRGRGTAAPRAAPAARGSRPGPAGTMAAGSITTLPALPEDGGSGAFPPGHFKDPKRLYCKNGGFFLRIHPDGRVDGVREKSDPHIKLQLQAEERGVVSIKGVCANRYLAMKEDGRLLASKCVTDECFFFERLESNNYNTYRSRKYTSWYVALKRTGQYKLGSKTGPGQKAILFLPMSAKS
Follistatin (Homo sapiens), sequence (P19883 whole entry, looked up): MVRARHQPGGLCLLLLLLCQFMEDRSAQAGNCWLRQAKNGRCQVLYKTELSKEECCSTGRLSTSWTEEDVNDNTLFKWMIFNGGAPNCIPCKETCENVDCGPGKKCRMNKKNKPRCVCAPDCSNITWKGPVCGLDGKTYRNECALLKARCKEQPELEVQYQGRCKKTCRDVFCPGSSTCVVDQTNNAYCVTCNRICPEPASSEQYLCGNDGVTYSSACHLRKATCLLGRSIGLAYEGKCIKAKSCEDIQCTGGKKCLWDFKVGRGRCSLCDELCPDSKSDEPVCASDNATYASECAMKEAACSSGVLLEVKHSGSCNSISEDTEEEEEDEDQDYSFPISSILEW

For the compound `NC(=O)NCC#Cc1ccc2c(c1)[C@]1(C(=O)N2)[C@H](c2ccccc2OCCO)N2[C@H](c3ccccc3)[C@H](c3ccccc3)OC(=O)[C@H]2[C@@H]1C(=O)Nc1nc2ccccc2s1`, the composite z-score in assay [1] was determined as 0.111; in assay [2], 0.844; in assay [3], 0.346; in assay [4], 0.613; in assay [5], 0.759; in [6] it was 0.244. Also, the composite z-score is 0.373 in assay [8]; 0.89 in assay [9]; -0.0307 in [11]; 0.441 in assay [16]; 0.0314 in [17]; -0.671 in [18]. The values for the composite z-score in assay [19] and in [20] were 0.0313 and 0.812, respectively. Also, the z-score was -2.13 in assay [7]; 0.302 (inactive) in [10]; 0.0402 (inactive) in [12]; -1.39 (inactive) in assay [13]; -0.0784 (inactive) in [14]; 0.335 (inactive) in [15].

On to `CC(C)NC(=O)[C@@]1(C)c2ccccc2C(=O)N(Cc2cc(C(F)(F)F)cc(C(F)(F)F)c2)[C@H]1c1ccc(CO)cc1`, for which the composite z-score in assay [1] was -0.229; in assay [2], 0.272; in assay [3] it was 0.0662; in assay [4], -0.285; in assay [5], -0.101; in assay [6] it was -0.741. Further, the composite z-score was -0.146 in assay [8]; -0.568 in [9]; -0.533 in assay [11]; -0.417 in assay [16]; -0.269 in [17]; -0.979 in [18]. Besides, the figures for the composite z-score in [19] and in assay [20] were -0.723 and -0.328, respectively. Moreover, the z-score in assay [7] was 1.21; in [10] it was -0.734 (inactive); in assay [12], -3.78 (inactive); in assay [13], 1.03 (inactive); in assay [14], 0.648 (inactive); in assay [15], -0.405 (inactive).

Regarding `CCCCC(CC)C(O)C1C=CC2C(=O)N(Cc3ccccc3)C(=O)C2N1n1cnnc1` (stereo not given), the composite z-score in assay [1] was 0.544; in assay [2], 0.541; in [3] it was 1.57; in [4], 0.107; in assay [5] it was 0.539; in assay [6], -0.504. For the same compound, the composite z-score in assay [8] is 0.0981; in assay [9], 0.616; in assay [11], -0.205; in assay [16], 0.124; in assay [17], -0.166; in [18], 0.17. For the same compound, the composite z-score in [19] was 0.606; in assay [20] it was -0.405. Further, the z-score is -0.423 in assay [7]; 0.758 (inactive) in assay [10]; -0.114 (inactive) in [12]; 0.999 (inactive) in assay [13]; 0.127 (inactive) in assay [14]; 0.408 (inactive) in assay [15].

For the compound `CN(C)CCCCCCNC(=O)[C@@H]1C[C@@H]2C(=O)N[C@@H](Cc3ccccc3)C(=O)N2[C@@H]1c1ccc(O)cc1`, the composite z-score was determined as 2.45 in [1]; 1.23 in assay [2]; 0.303 in assay [3]; 0.493 in assay [4]; 1.44 in assay [5]; 1.63 in assay [6]. Moreover, the composite z-score is 1.67 in [8]; 0.715 in assay [9]; 0.484 in [11]; 0.405 in [16]; -0.025 in assay [17]; 0.641 in assay [18]. In addition, the composite z-score in assay [19] is 1.37; in assay [20] it was 2.19. Also, the z-score in assay [7] is -1.06; in assay [10], 0.205 (inactive); in assay [12], -0.764 (inactive); in [13], -0.0157 (inactive); in assay [14] it was -0.528 (inactive); in assay [15], -0.167 (inactive).

Take `C=CCC(OC(C)=O)[C@@H]1[C@@H](N(Cc2cc3ccccc3o2)C(=O)c2cccc3ccccc23)c2cc(OCCCO)ccc2N1C(=O)c1ccc(-c2ccccc2)cc1` (stereo not given in full): the composite z-score in [1] is -0.202; in assay [2], 0.0155; in assay [3], -0.166; in assay [4], -0.827; in assay [5], 0.791; in assay [6] it was 0.401. The composite z-score in [8] is 0.218; in assay [9], 0.297; in assay [11] it was 0.15; in assay [16], 0.111; in assay [17], -0.196; in assay [18] it was 0.736. The composite z-score in assay [19] was 0.223; in assay [20], 0.464. Further, the z-score in [7] was 0.461; in assay [10], -0.219 (inactive); in [12], -1.82 (inactive); in assay [13] it was 0.861 (inactive); in [14], 1.38 (inactive); in assay [15] it was -0.654 (inactive).

Values taken from PubChem BioAssay.
